Measured values taken from PubChem BioAssay (EPA / NIEHS).
The source made the active and inactive calls. How the source made its calls: active means hit-call score of the fitted dose curve at least 0.9, where 1 is the maximum; inactive means score below 0.9.

Experiments:
Conditions in all cases: mRNA level, 48 h; actives raise or lower the signal
[1] = read-out: Cytochrome P450 7A1 (Homo sapiens) (UniProt P22680); assay: LTEA_HepaRG_CYP7A1: Life Technologies and Expression Analysis (LTEA) Assay for Cytochrome P450 7A1 (CYP7A1) using HepaRG (AID 2283496)
Procedure, shortened: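 HepaRG, 48 h exposure, 8-pt half-log series from 100 uM, 0.5% DMSO vehicle, duplicates. Readout: TaqMan qRT-PCR mRNA vs three housekeeping genes; bidirectional curve fit against DMSO baseline.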

[2] = read-out: Glutathione S-Transferase (GSTA2), GSTA2 (gene 2939); assay: LTEA_HepaRG_GSTA2: Life Technologies and Expression Analysis (LTEA) Assay for Glutathione S-Transferase (GSTA2) using HepaRG (AID 2283497)
Procedure, shortened: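 Oxidative-stress marker GSTA2 is quantified by TaqMan qRT-PCR in HepaRG cultures treated 48 h across an eight-point range to 100 uM. Expression is normalized to endogenous controls and compared with 0.5% DMSO vehicle.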

[3] = read-out: Glutamate-cysteine ligase catalytic (GCLC), GCLC (gene 2729); assay: LTEA_HepaRG_GCLC: Life Technologies and Expression Analysis (LTEA) Assay for Glutamate-cysteine ligase catalytic (GCLC) using HepaRG (AID 2283498)
Procedure, shortened: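 Oxidative-stress marker GCLC is measured as mRNA change in human HepaRG liver cells after 48 h chemical treatment in 0.5% DMSO, eight concentrations from 100 uM. Activity is fitted bidirectionally against vehicle.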

[4] = read-out: growth arrest and DNA damage 45 (GADD45G), GADD45G (gene 10912); assay: LTEA_HepaRG_GADD45G: Life Technologies and Expression Analysis (LTEA) Assay for growth arrest and DNA damage 45 (GADD45G) using HepaRG (AID 2283499)
Procedure, shortened: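 Concentration-response in HepaRG: 48 h dosing, 0.5% DMSO, highest level 100 uM. GADD45G expression by qRT-PCR, normalised to endogenous controls; bidirectional fit to DMSO.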

[5] = read-out: Glutamate-cysteine ligase regulatory (GCLM), GCLM (gene 2730); assay: LTEA_HepaRG_GCLM: Life Technologies and Expression Analysis (LTEA) Assay for Glutamate-cysteine ligase regulatory (GCLM) using HepaRG (AID 2283500)
Procedure, shortened: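 Endpoint is GCLM transcript level by qRT-PCR, normalized to three housekeeping genes, after 48 h chemical exposure of human HepaRG cells (0.5% DMSO vehicle, top 100 uM, half-log dilutions). Fitting was bidirectional relative to DMSO.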

[6] = read-out: Glutathione S-transferase M3 (GSTM3), GSTM3 (gene 2947); assay: LTEA_HepaRG_GSTM3: Life Technologies and Expression Analysis (LTEA) Assay for Glutathione S-transferase M3 (GSTM3) using HepaRG (AID 2283501)
Procedure, shortened: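 Expression of GSTM3 is determined by qRT-PCR in human liver HepaRG cells treated 48 h with an 8-point half-log range from 100 uM in 0.5% DMSO.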

[7] = read-out: Heat shock 70 kDa protein 1 (HSPA1A), gene 3303; assay: LTEA_HepaRG_HSPA1A: Life Technologies and Expression Analysis (LTEA) Assay for Heat shock 70 kDa protein 1 (HSPA1A) using HepaRG (AID 2283502)
Procedure, shortened: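 Cells were plated and cultured for 48 h, then switched to serum-free induction medium. Chemicals were added at eight half-log concentrations up to 100 uM for 48 h. RNA was then isolated and HSPA1A measured by qRT-PCR with bidirectional curve fitting against DMSO.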

[8] = read-out: Hypoxia-inducible factor 1-alpha (Homo sapiens) (UniProt Q16665); assay: LTEA_HepaRG_HIF1A: Life Technologies and Expression Analysis (LTEA) Assay for Hypoxia-inducible factor 1 (HIF1A) Trancription factor using HepaRG (AID 2283503)
Procedure, shortened: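 HIF1A transcript level read by qRT-PCR (ACTB, GAPDH, POLR2A normalization) after 48 h chemical exposure of HepaRG cultures. Eight half-log concentrations, top 100 uM, 0.5% DMSO vehicle, duplicates; bidirectional curve fit against DMSO baseline.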

[9] = read-out: 3-Hydroxy-3-Methylglutaryl-CoA Synthase 2 (HMGCS2), HMGCS2 (gene 3158); assay: LTEA_HepaRG_HMGCS2: Life Technologies and Expression Analysis (LTEA) Assay for 3-Hydroxy-3-Methylglutaryl-CoA Synthase 2 (HMGCS2) using HepaRG (AID 2283504)
Procedure, shortened: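 This steatosis marker was read as HMGCS2 mRNA change in HepaRG cells treated 48 h with up to 100 uM chemical. Normalisation used housekeeping genes; activity in either direction was fitted relative to 0.5% DMSO vehicle.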

HGF (gene 3082) = assay: LTEA_HepaRG_HGF: Life Technologies and Expression Analysis (LTEA) Assay for Hepatocyte Growth Facto (HGF) using HepaRG (AID 2283505)
Procedure, shortened: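 Using HepaRG monolayers kept in 0.5% DMSO, chemicals were tested in duplicate over eight half-log concentrations from 100 uM for 48 h. Endpoint: HGF mRNA change relative to DMSO, normalized to ACTB/GAPDH/POLR2A.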

[10] = read-out: Insulin Like Growth Factor 1 (IGF1), IGF1 (gene 3479); assay: LTEA_HepaRG_IGF1: Life Technologies and Expression Analysis (LTEA) Assay for Insulin Like Growth Factor 1 (IGF1) using HepaRG (AID 2283506)
Procedure, shortened: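 Cells are thawed, plated and cultured 48 h, then exposed in duplicate to chemical (highest 100 uM, half-log steps, 0.5% DMSO) for another 48 h. Total RNA is analysed by Fluidigm qRT-PCR for IGF1 expression relative to vehicle.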

[11] = read-out: Intercellular Adhesion Molecule 1 (ICAM1), ICAM1 (gene 3383); assay: LTEA_HepaRG_ICAM1: Life Technologies and Expression Analysis (LTEA) Assay for Intercellular Adhesion Molecule 1 (ICAM1) using HepaRG (AID 2283507)
Procedure, shortened: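 Using the human liver line HepaRG, compounds are tested in duplicate over 48 h at concentrations up to 100 uM. Expression is determined by TaqMan qRT-PCR, normalized to endogenous controls, and analysed relative to 0.5% DMSO vehicle.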

[12] = read-out: Insulin-like growth factor-binding protein 1 (IGFBP1), IGFBP1 (gene 3484); assay: LTEA_HepaRG_IGFBP1: Life Technologies and Expression Analysis (LTEA) Assay for Insulin-like growth factor-binding protein 1 (IGFBP1) using HepaRG (AID 2283508)
Procedure, shortened: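 HepaRG, 48 h, 8 conc. (max 100 uM, half-log), duplicates, 0.5% DMSO. Readout: TaqMan qRT-PCR, ACTB/GAPDH/POLR2A normalisation. Fit: bidirectional vs DMSO.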

[13] = read-out: Interleukin 6 (IL6), IL6 (gene 3569); assay: LTEA_HepaRG_IL6: Life Technologies and Expression Analysis (LTEA) Assay for Interleukin 6 (IL6) using HepaRG (AID 2283509)
Procedure, shortened: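 Changes in IL6 mRNA, up or down relative to 0.5% DMSO controls, were derived from concentration-response curves in human HepaRG cells treated for 48 h at up to 100 uM, with ACTB, GAPDH and POLR2A as normalizers.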

[14] = read-out: Interleukin 6 Receptor (IL6R), IL6R (gene 3570); assay: LTEA_HepaRG_IL6R: Life Technologies and Expression Analysis (LTEA) Assay for Interleukin 6 Receptor (IL6R) using HepaRG (AID 2283510)
Procedure, shortened: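 Cells were thawed, plated and cultured 48 h, then medium was changed to serum-free induction medium. Chemicals were added in duplicate (100 uM top, half-log steps, 0.5% DMSO) for 48 h. Lysates were analyzed by qRT-PCR for IL6R expression.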

[15] = read-out: Potassium channel subfamily K member 1 (KCNK1), KCNK1 (gene 3775); assay: LTEA_HepaRG_KCNK1: Life Technologies and Expression Analysis (LTEA) Assay for Potassium channel subfamily K member 1 (KCNK1) using HepaRG (AID 2283511)
Procedure, shortened: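 Human HepaRG cultures receive test chemicals for 48 h in 0.5% DMSO, top concentration 100 uM with half-log dilutions. Induction or suppression of KCNK1 mRNA relative to DMSO is derived by bidirectional fitting of qRT-PCR data.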

[16] = read-out: Keratin 19 (KRT19), KRT19 (gene 3880); assay: LTEA_HepaRG_KRT19: Life Technologies and Expression Analysis (LTEA) Assay for Keratin 19 (KRT19) using HepaRG (AID 2283512)
Procedure, shortened: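 Readout is qRT-PCR of KRT19 mRNA, normalized to ACTB, GAPDH and POLR2A, from HepaRG cells treated 48 h with eight-point half-log dilutions topping at 100 uM. Activity in either direction is scored relative to 0.5% DMSO vehicle.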

[17] = read-out: JUN Transcription Factor, JUN (gene 3725); assay: LTEA_HepaRG_JUN: Life Technologies and Expression Analysis (LTEA) Assay for JUN Transcription Factor using HepaRG (AID 2283513)
Procedure, shortened: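 Read-out is JUN transcript level by TaqMan qRT-PCR, normalized to ACTB, GAPDH and POLR2A, after 48 h chemical treatment of HepaRG cells. Concentration-response spanned eight half-log points up to 100 uM in 0.5% DMSO.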

[18] = read-out: Lipase C (LIPC), LIPC (gene 3990); assay: LTEA_HepaRG_LIPC: Life Technologies and Expression Analysis (LTEA) Assay for Lipase C (LIPC) using HepaRG (AID 2283514)
Procedure, shortened: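 In this multiplexed gene-expression screen, human HepaRG cultures received test chemicals for 48 h across eight concentrations with 100 uM highest, in duplicate. Values reflect LIPC mRNA induction or suppression versus DMSO vehicle, from normalized qRT-PCR.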

[19] = read-out: Lipoprotein lipase (LPL), LPL (gene 4023); assay: LTEA_HepaRG_LPL: Life Technologies and Expression Analysis (LTEA) Assay for Lipoprotein lipase (LPL) using HepaRG (AID 2283515)
Procedure, shortened: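 Concentration-response testing used half-log steps from 100 uM in 0.5% DMSO on human HepaRG cells, 48 h, duplicate wells. Phenobarbital 1 mM served as induction control; LPL mRNA was normalized to ACTB, GAPDH, POLR2A.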

Measured: outcome

Chain of Hypoxia-inducible factor 1-alpha (Homo sapiens) (Q16665 whole entry, looked up): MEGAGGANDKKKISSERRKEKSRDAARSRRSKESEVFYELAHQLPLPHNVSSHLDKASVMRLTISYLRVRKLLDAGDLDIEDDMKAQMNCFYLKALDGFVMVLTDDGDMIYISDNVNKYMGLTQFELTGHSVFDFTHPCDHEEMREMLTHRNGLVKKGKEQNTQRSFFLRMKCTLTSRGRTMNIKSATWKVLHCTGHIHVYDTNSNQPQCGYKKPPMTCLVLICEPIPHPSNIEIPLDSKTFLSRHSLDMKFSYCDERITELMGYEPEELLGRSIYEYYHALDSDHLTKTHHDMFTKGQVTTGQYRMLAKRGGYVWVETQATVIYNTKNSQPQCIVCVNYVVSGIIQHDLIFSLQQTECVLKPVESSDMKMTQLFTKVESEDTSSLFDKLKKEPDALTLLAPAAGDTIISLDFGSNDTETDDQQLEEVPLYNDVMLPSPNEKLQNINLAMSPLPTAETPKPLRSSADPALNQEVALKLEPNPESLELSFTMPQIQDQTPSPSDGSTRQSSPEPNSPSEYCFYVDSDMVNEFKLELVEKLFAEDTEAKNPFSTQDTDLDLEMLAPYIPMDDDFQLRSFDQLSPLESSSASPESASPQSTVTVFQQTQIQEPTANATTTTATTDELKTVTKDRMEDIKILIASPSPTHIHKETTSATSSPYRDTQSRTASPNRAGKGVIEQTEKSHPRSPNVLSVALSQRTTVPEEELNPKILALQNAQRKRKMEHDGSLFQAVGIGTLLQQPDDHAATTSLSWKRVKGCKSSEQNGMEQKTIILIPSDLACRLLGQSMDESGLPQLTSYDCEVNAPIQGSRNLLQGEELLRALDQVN

O=C(O)c1ccc([N+](=O)[O-])cc1
inactive: [1] | [2] | [3] | [4] | [5] | [6] | [7] | [8] | [9] | HGF (gene 3082) | [10] | [11] | [12] | [13] | [14] | [15] | [16] | [17] | [18] | [19]
